Our source for the z-score and composite z-score values is PubChem BioAssay.

The nature of test [1]: compound effects on differentiated 3T3-L1 adipocyte viability – cell-based, 3T3-L1 adipocytes, calcein-AM fluorescence, 48 h, basal, profiling panel (AID 1163). The note with it: 3T3-L1 adipocytes viability, higher = more signal.
Test [2] is described as follows: compound effects on hepatocellular carcinoma cell viability – HepG2, calcein-AM fluorescence, 48 h, basal, profiling panel (AID 1164). Conditions: higher = more signal.
Test [3] is described as follows: compound effects on multiple myeloma cell viability – MM1S, calcein-AM fluorescence, 48 h, basal, profiling panel (AID 1165).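 Note: viability of MM1S multiple myeloma cells under basal unstimulated conditions.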 The note with it: higher = more signal.
Test [4] can be described thus: calcein-AM signal in unstimulated myeloma cells – cell-based, calcein-AM fluorescence, 48 h, PK04 Diversity Set, profiling panel (AID 1166).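 Note: cells grown under basal conditions without added stimulus.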 Conditions: RPMI8226 myeloma viability, higher = more signal.
A short description of test [5]: JC-1 mitochondrial signal, unstimulated HepG2 cells – cell-based, JC-1 fluorescence, 24 h, 100 nL compound, profiling panel (AID 1167). The note with it: HepG2 mitochondrial potential, higher = more signal.
A short description of test [6]: JC-1 mitochondrial signal, unstimulated adipocytes – cell-based, JC-1 fluorescence, 3T3-L1 adipocytes, 24 h, 100 nL compound, profiling panel (AID 1168). Conditions: JC-1 mitochondrial fluorescence, higher = more signal, called active from +8 up or from −8 down.
A short description of test [7]: JC-1 mitochondrial signal, unstimulated myeloma cells – cell-based, JC-1 fluorescence, RPMI8226, 24 h, 100 nL compound, profiling panel (AID 1169). The note with it: JC-1 mitochondrial potential fluorescence, higher = more signal.
Test [8] can be described thus: JC-1 mitochondrial signal, unstimulated MM1S myeloma – cell-based, JC-1 fluorescence, 24 h, 100 nL compound, profiling panel (AID 1170). Conditions: MM1S mitochondrial potential, higher = more signal.
The nature of test [9]: resazurin metabolic signal in A549 cells – cell-based, resazurin fluorescence, 24 h, PK04 Diversity Set, profiling panel (AID 1171). Conditions: A549 viability, higher = more signal, called active from +8 up or from −8 down. In general terms: The colour change of resazurin is a common sign of viable cells or microbes.
The nature of test [10]: resazurin metabolic signal in HepG2 cells – cell-based, resazurin fluorescence, 24 h, PK04 Diversity Set, profiling panel (AID 1172). The note with it: HepG2 viability, higher = more signal.
Test [11] is described as follows: budding yeast growth changes without added modifier – OD600, strain BY4716, 24 h, basal condition, primary screen (AID 1173). Conditions: S. cerevisiae BY4716 growth, OD600, 24 h; higher = more signal, called active from +8 up or from −8 down.
The nature of test [12]: viability profiling in MM1S myeloma cells – cell-based, resazurin fluorescence, basal, 24 h, PK04 Diversity Set, profiling panel (AID 1174). The note with it: higher = more signal, called active from +8 up or from −8 down.
The target of test [13] is Dihydroorotate dehydrogenase (quinone), mitochondrial (Plasmodium falciparum (isolate 3D7)) (UniProt Q08210). The test is described as follows: inhibition of P. falciparum DHODH – biochemical, C-terminal His tag, absorbance 600 nm, primary screen (AID 1175).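 Note: recombinant parasite enzyme with a five histidine tag at its C terminus.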 Conditions: PfDHODH enzyme, DCIP absorbance 600 nm; higher = more signal, called active from +8 up or from −8 down.

Test [14] is described as follows: growth modulation of vineyard yeast isolate – strain RM11-1a, OD600, basal, 24 h, primary screen (AID 1177).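 Note: cultures grown under basal conditions with no added stressor.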 Conditions: S. cerevisiae RM11-1a growth, OD600, 24 h; higher = more signal, called active from +8 up or from −8 down.
Test [15] can be described thus: growth of efflux-deficient E. coli DRC39 – strain DRC39, OD650, 24 h, E. coli filamentation inducers, primary screen (AID 1178).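 Note: growth measured as culture turbidity by optical density at 650 nm.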 The note with it: E. coli DRC39 acrAB, higher = more signal, called active from +8 up or from −8 down.
Test [16] in a line: growth of efflux-deficient E. coli DRC39 – strain DRC39, OD650, 48 h, E. coli filamentation inducers, primary screen (AID 1179).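 Note: screen aims at cell division blockers that make cells filament.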 Conditions: E. coli DRC39 delta-acrAB growth, higher = more signal, called active from +8 up or from −8 down.
The nature of test [17]: viability profiling in RPMI8226 myeloma cells – cell-based, resazurin fluorescence, basal, 24 h, PK04 Diversity Set, profiling panel (AID 1180).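 Note: RPMI8826 multiple myeloma cell line at 5000 cells per well.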 Conditions: higher = more signal.
The target of test [18] is E3 ubiquitin-protein ligase XIAP (Homo sapiens) (UniProt P98170). The test is described as follows: small molecules binding XIAP protein – biophysical, small-molecule microarray, fluorescence 635 nm, primary screen (AID 1181).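 Note: score merges 667 nm emission and signal to noise over triplicate slides.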 The note with it: higher = more signal.
The test system of test [19] is XIP peptide (Xip251-270) binding. The test is described as follows: XIP fragment 251-270 binding compounds – biochemical, small-molecule microarray, fluorescence 635/667 nm, 0.1 µg/mL protein, primary screen (AID 1182). Conditions: fluorescent protein binding, 635 nm, higher = more signal, called active from +8 up or from −8 down.
Test [20] deals with XIP peptide (Xip251-270). The test is described as follows: compounds binding XIP fragment 251-270 – biochemical, small-molecule microarray, fluorescence 635/667 nm, 0.5 µg/mL protein, primary screen (AID 1183). The note with it: fluorescence 635 nm, higher = more signal.

Molecules are shown by their SMILES. Activity calls are given as the source filed them.

Sequence of Dihydroorotate dehydrogenase (quinone), mitochondrial (Plasmodium falciparum (isolate 3D7)) (Q08210 whole entry, looked up): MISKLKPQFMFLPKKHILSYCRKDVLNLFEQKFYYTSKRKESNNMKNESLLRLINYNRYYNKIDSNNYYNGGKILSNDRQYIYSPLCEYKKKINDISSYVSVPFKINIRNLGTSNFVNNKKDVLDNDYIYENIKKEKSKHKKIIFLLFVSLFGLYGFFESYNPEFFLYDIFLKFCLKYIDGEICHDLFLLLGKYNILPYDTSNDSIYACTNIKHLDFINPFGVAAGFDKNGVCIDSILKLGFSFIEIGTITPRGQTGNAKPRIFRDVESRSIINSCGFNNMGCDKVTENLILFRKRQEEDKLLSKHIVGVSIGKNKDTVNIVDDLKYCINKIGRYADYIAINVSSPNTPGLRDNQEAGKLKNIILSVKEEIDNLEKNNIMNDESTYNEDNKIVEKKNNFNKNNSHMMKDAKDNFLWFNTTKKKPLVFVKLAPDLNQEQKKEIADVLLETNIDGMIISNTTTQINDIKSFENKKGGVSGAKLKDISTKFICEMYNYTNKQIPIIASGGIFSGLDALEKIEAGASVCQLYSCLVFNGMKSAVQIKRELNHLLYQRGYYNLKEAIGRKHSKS
Sequence of E3 ubiquitin-protein ligase XIAP (Homo sapiens) (P98170 whole entry, looked up, the tested form may be a part): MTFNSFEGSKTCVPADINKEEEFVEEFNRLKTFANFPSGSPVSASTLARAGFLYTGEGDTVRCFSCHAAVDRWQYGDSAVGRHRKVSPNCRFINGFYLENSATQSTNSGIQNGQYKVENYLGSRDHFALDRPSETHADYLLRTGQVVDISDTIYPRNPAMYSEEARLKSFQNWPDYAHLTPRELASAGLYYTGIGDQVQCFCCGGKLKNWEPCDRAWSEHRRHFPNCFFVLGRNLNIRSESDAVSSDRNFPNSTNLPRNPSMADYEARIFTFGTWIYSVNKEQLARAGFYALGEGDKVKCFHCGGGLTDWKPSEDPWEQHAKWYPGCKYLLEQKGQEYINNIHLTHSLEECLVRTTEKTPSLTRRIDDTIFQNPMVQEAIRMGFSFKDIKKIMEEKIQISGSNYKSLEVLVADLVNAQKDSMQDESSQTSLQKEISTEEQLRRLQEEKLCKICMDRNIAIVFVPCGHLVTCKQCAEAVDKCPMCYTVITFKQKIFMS

Regarding `CC(C)C(=C=CC[C@H](O)c1ccc(OCCO)cc1)C[C@H](O)COCc1ccccc1`, the z-score in [1] is 0.475; in [2], -0.822; in test [3], -3.38; in test [4] it was -3.77; in [5], 0.296; in [6], 0.371 (inactive). Also, the z-score in test [7] was -0.625; in test [8], -1.36; in [9] it was 0.515 (inactive); in test [10], 0.657; in test [11], -3.15 (inactive); in test [12] it was -1.83 (inactive). Besides, the z-score in [14] was 1.04 (inactive); in [15], 1.35 (inactive); in [16], 0.883 (inactive); in test [17], -0.0676. The composite z-score in test [13] was -1.09 (inactive); in test [18], -0.0233; in test [19], 0.941 (inactive); in test [20], 0.0727.
Regarding `Cc1ccc(N2C(=O)c3ccccc3[C@](C)(C(=O)NCC(F)(F)F)[C@@H]2c2ccc(CO)cc2)nc1`, the z-score is 1.45 in test [1]; 0.529 in [2]; -0.436 in test [3]; -1.45 in test [4]; -0.106 in [5]; -0.603 (inactive) in test [6]. Moreover, the z-score was 0.54 in [7]; 1.04 in test [8]; 0.451 (inactive) in test [9]; 0.125 in test [10]; -1.08 (inactive) in [11]; 1.57 (inactive) in [12]. Also, the z-score is 0.216 (inactive) in [14], 0.24 (inactive) in test [15], 0.536 (inactive) in test [16] and 1.4 in test [17]. For the same compound, the composite z-score in [13] was 0.534 (inactive); in [18] it was 0.0506; in test [19] it was -0.0838 (inactive); in test [20] it was -0.964.
For the compound `COCCOC(=O)N1C(=O)[C@@]2(c3cc(C#CCNC(N)=O)ccc31)[C@H](C(=O)NC[C@H](O)c1ccccc1)[C@H]1C(=O)O[C@H](c3ccccc3)[C@H](c3ccccc3)N1[C@@H]2c1ccc(O)cc1`, the z-score in [1] is 0.539; in [2], 0.315; in [3], -0.825; in [4], 0.987; in test [5], -0.549; in test [6], 0.962 (inactive). In addition, the z-score in test [7] was 0.161; in test [8], -0.29; in test [9], 0.0618 (inactive); in [10], 0.141; in test [11], -0.331 (inactive); in [12], 0.751 (inactive). For the same compound, the z-score in [14] is 0.436 (inactive); in [15], -0.17 (inactive); in [16], 0.316 (inactive); in test [17], 1.46. For the same compound, the composite z-score in test [13] was -0.263 (inactive); in test [18], 0.166; in test [19] it was 1.29 (inactive); in [20], 0.178.
`CC(=O)NCCCC[C@@H]1NC(=O)[C@@H]2C[C@H](C(=O)O)[C@H](c3cccc(OCCO)c3)N2C1=O`: the z-score in [1] was 0.75; in test [2], -0.988; in test [3], -1.8; in test [4], 0.267; in test [5], 1.31; in [6], 0.317 (inactive). Also, the z-score in test [7] is 0.501; in test [8], 0.483; in test [9] it was 0.537 (inactive); in test [10] it was 0.377; in test [11] it was 0.178 (inactive); in test [12] it was 0.636 (inactive). In addition, the z-score in test [14] is 1.2 (inactive); in [15], 0.504 (inactive); in [16], 0.167 (inactive); in test [17] it was 0.873. Also, the composite z-score in test [13] was -0.252 (inactive); in [18] it was -0.363; in [19], 1.41 (inactive); in test [20], 1.
